Bioassay records from PubChem BioAssay.
RORg inh: qHTS for inhibitors of ROR gamma transcriptional activity. Potency, µM (doses to about 53.6 µM), hits mostly inhibitors. Drosophila S2 Gal4-RORgamma UAS-luciferase reporter, 20 h. AID 2551, 2010. 5.4% of 310,000 active; note: nearly all actives have a fitted effect of over 60% in size
Target sequence (P51450 whole entry, looked up, the tested form may be a part): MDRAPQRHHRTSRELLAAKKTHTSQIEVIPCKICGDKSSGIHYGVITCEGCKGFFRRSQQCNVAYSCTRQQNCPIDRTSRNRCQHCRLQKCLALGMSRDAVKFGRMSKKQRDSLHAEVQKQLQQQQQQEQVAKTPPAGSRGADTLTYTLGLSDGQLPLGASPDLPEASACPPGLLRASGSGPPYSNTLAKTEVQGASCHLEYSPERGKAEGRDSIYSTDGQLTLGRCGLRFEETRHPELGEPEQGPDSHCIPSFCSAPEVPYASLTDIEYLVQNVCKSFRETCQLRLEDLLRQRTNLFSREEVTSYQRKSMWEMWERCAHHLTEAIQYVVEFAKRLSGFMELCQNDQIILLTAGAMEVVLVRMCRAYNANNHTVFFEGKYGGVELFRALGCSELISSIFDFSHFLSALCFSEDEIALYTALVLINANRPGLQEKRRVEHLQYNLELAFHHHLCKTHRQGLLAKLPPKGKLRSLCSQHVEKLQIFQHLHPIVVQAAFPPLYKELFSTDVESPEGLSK
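In this cell-based reporter format, copper sulfate (700 uM final) drives Gal4–ROR gamma fusion expression from a metallothionein promoter in Drosophila Schneider cells; compounds preincubated 1 hr, reporter read after 20 hr at ambient temperature.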
DT40 TDP1 CPT: qHTS for Inhibitors of human tyrosyl-DNA phosphodiesterase 1 (TDP1): qHTS in cells in presence of CPT | AID 686979, 2013 | Potency, µM (titrated, usually from 46.2 µM), hits mostly inhibitors | 12% of 420,000 active | chicken DT40 Tdp1-/-;hTDP1 cells + 20 nM CPT, ATP luminescence, 48 h; note: nearly all actives have a fitted effect of over 55% in size
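Chicken DT40 Tdp1-/- cells stably complemented with human TDP1 were seeded at 400 cells/well in medium containing 20 nM camptothecin, exposed to pin-transferred compounds, and grown at 37 °C for at least 48 hr. Viability was read as ATP luminescence.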
VP16 counter: VP16 counterscreen qHTS for inhibitors of ROR gamma transcriptional activity | Potency, µM (doses to about 53.6 µM), hits mostly inhibitors | AID 2546, 2010 | Drosophila S2 Gal4-VP16 UAS-luciferase, luminescence, 20 h | 3.5% of 310,000 active;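 note: Gal4-VP16 expression switched on by copper sulfate through the metallothionein promoter; nearly all actives have a fitted effect of over 50% in size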
IL1B secr inh: qHTS for Inhibitors of Inflammasome Signaling: IL-1-beta AlphaLISA Primary Screen | THP-1 LPS/ATP IL-1B secretion, AlphaLISA, 16 h; stronger effect = lower value | activity change, % at 57.5 µM | 4.7% of 360,000 active; in the data active = activity change below about -50%; inconclusive = mostly about -30% to -49%
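THP-1 cells pretreated 1 hr with compounds (up to 57.5 uM final), then stimulated with LPS (250 ng/mL final) plus ATP (1.25 mM final); secreted IL-1B measured by AlphaLISA after 16 hr, decreased signal indicating inhibition.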
LDHA block: qHTS assay for inhibitors of human lactate dehydrogenase; L-lactate dehydrogenase A chain (Homo sapiens), P00338; purified LDHA, NADH/diaphorase-resazurin fluorescence; stronger effect = lower value; activity change, % (values are at about 110 or 230 µM); 0.15% of 480,000 active; AID 1347041, 2019; in the data active = activity change below about -30%; inconclusive = mostly about -25% to -30%
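Enzyme activity of human lactate dehydrogenase 5 (2 nM; 0.06 mM NADH, 0.2 mM pyruvate, 5 min, RT) is measured via a resazurin/diaphorase fluorescence readout of residual NADH.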
TDP1 cell noCPT: qHTS for Inhibitors of human tyrosyl-DNA phosphodiesterase 1 (TDP1): qHTS in cells in absence of CPT | DT40 Tdp1-/- hTDP1 cells, no CPT, ATP luminescence, 48 h | 15% of 420,000 active | Potency, µM (titrated, usually from 46.2 µM), hits mostly inhibitors | AID 686978, 2013; note: nearly all actives have a fitted effect of over 55% in size
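DT40 Tdp1-/-;hTDP1 cells, no CPT (DMSO vehicle only), 400 cells/well; compounds pin-transferred; ≥48 hr, 37 °C; CellTiter-Glo 30 min RT dark, luminescence read.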
Numbers stand for hits; [ ] = another dose, or the depositor's remark. In the library only some 18% were active in any assay of this set; here they are far more common. Unless noted, calls come from the whole dose curve; as a rule, active = well fitted curve in the direction sought with a large enough effect; inconclusive = small, poorly fitted or top-dose-only effect, or another doubt; inactive = no such curve, though single readings can be large; an effect the other way counts as inactive or inconclusive.

How did COc1ccccc1CNCC(=O)Nc1cc(S(=O)(=O)N2CCOCC2)ccc1Cl do in these assays?
DT40 TDP1 CPT: inconclusive; IL1B secr inh: inactive; LDHA block: inactive; TDP1 cell noCPT: 16µM

Results for COc1ccc(C(=O)NC(=S)NNC(=O)c2ccc(NC(=O)C(C)C)cc2)cc1 ?
RORg inh: inconclusive; DT40 TDP1 CPT: 16.4µM; VP16 counter: 15.8µM; IL1B secr inh: inactive; LDHA block: inactive; TDP1 cell noCPT: 14.6µM

How did COc1ccc(S(=O)(=O)N(CCc2ccccc2)CC(=O)NCc2ccccc2)cc1OC do in these assays?
DT40 TDP1 CPT: 16µM; LDHA block: inactive; TDP1 cell noCPT: inconclusive

What do the screens show for `Cc1cccc(N(C)S(=O)(=O)c2ccc(-c3cc(C)no3)s2)c1`?
RORg inh: inactive; DT40 TDP1 CPT: 0.82µM; VP16 counter: inactive; IL1B secr inh: inactive; LDHA block: inactive; TDP1 cell noCPT: 0.65µM

How did COc1ccc2[nH]c3c(c2c1)CCN1C(=O)C(CC(=O)NCc2ccc(OC)c(OC)c2)C[C@H](C(=O)N2CCOCC2)[C@@]31C (some centres not stated) do in these assays?
DT40 TDP1 CPT: inactive; IL1B secr inh: inactive; LDHA block: inactive; TDP1 cell noCPT: inactive

What do the screens show for `CCCCOC(=O)COc1ccc2c(=O)c(Oc3cc(C)cc(C)c3)coc2c1`?
LDHA block: inactive

How did CCN(C(=O)Cn1nc(C)c2ccccc2c1=O)c1nc2ccccc2s1 do in these assays?
LDHA block: inactive

What do the screens show for `Cc1ccc2[nH]c(CSc3nnc(NC(=O)COc4ccccc4F)s3)cc(=O)c2c1`?
DT40 TDP1 CPT: inconclusive; LDHA block: inactive; TDP1 cell noCPT: inconclusive

Results for COc1ccc(C2c3ccc4ccccc4c3Oc3ncn(Cc4ccco4)c(=N)c32)cc1OC (configuration not stated) ?
RORg inh: inactive; DT40 TDP1 CPT: 23µM; VP16 counter: inconclusive; IL1B secr inh: inconclusive; LDHA block: inactive; TDP1 cell noCPT: 16µM

What do the screens show for `Cc1cn2c(=O)cc(COC(=O)CSc3ccccc3)nc2s1`?
LDHA block: inactive

How did COc1ccc(NC(=O)c2nc(-c3ccc(C)cc3)n3c2CCCCC3)c(OC)c1 do in these assays?
DT40 TDP1 CPT: inactive; LDHA block: inactive; TDP1 cell noCPT: inactive

Results for Cc1ccccc1NC(=O)CSc1nc2ccc(NC(=O)c3ccco3)cc2s1 ?
DT40 TDP1 CPT: 16µM; LDHA block: inactive; TDP1 cell noCPT: 21µM

How did CCc1cccc2c(C(=O)C(NCCCOC)c3ccccc3)c[nH]c12 (configuration not stated) do in these assays?
RORg inh: inactive; DT40 TDP1 CPT: inconclusive; VP16 counter: inactive; IL1B secr inh: inactive; LDHA block: inactive; TDP1 cell noCPT: inconclusive

How did COc1ccccc1N(CC(O)Cn1cnc2ccccc21)S(=O)(=O)c1ccc(C)cc1 (configuration not stated) do in these assays?
LDHA block: inactive

Results for Cc1cc(NC(=O)C(C)Sc2nnc(C)n2-c2ccccc2C)no1 (configuration not stated) ?
LDHA block: inactive

Results for COc1ccccc1-c1nc(-c2cc3ccccc3nc2OC)no1 ?
LDHA block: inactive

Results for CCCNC(=O)NC(=O)CN(Cc1ccc(C(F)(F)F)cc1)C1CC1 ?
LDHA block: inactive

How did CN(C)C(=O)c1cn(CCC#N)nc1-c1cccc(Cl)c1 do in these assays?
LDHA block: inactive

How did C=CCn1c(SCN2C(=O)c3ccccc3C2=O)nc2ccc(Cl)cc2c1=O do in these assays?
RORg inh: 8.9µM; DT40 TDP1 CPT: 18µM; VP16 counter: 7.9µM; IL1B secr inh: inactive; LDHA block: inactive; TDP1 cell noCPT: 18µM

How did Cc1nc(Nc2ccccc2F)sc1C(=O)Nc1ccccc1 do in these assays?
LDHA block: inactive

What do the screens show for `Cc1nc2ccccc2c(=O)n1NCc1cc(Br)cs1`?
RORg inh: inactive; DT40 TDP1 CPT: inconclusive; VP16 counter: inactive; IL1B secr inh: inactive; LDHA block: inactive; TDP1 cell noCPT: 14.6µM

Results for CCOC(=O)C1=C(C)N(c2ccccc2)C(=O)/C1=C\c1ccco1 ?
RORg inh: inconclusive; DT40 TDP1 CPT: inconclusive; VP16 counter: inconclusive; IL1B secr inh: -59; LDHA block: inactive; TDP1 cell noCPT: inconclusive

How did COc1cc(-c2nc3c[n+](CC(=O)c4ccccc4)ccc3n2C)cc(OC)c1OC do in these assays?
RORg inh: inactive; DT40 TDP1 CPT: inactive; VP16 counter: inactive; IL1B secr inh: inactive; LDHA block: inactive; TDP1 cell noCPT: inactive

How did Cc1c(C(=O)Nc2ccc3oc(-c4cccc(F)c4)nc3c2)cccc1[N+](=O)[O-] do in these assays?
LDHA block: inactive

Results for COC(C/C=C\[C@H](O)COCc1ccccc1)OC ?
DT40 TDP1 CPT: inactive; IL1B secr inh: inactive; LDHA block: inactive; TDP1 cell noCPT: inactive

Results for CCOc1ccc(NC(=O)CCS(=O)(=O)c2ccc(Br)cc2)cc1 ?
RORg inh: inactive; DT40 TDP1 CPT: inconclusive; VP16 counter: inactive; IL1B secr inh: inactive; LDHA block: inactive; TDP1 cell noCPT: 23.1µM

What do the screens show for `Cc1ccc2[nH]c(=O)c(CN(CCCN(C)C)C(=O)Nc3ccc(F)cc3)cc2c1`?
RORg inh: inactive; DT40 TDP1 CPT: inconclusive; VP16 counter: inactive; IL1B secr inh: inactive; LDHA block: inactive; TDP1 cell noCPT: 13µM

How did COc1ccccc1NC(=O)CSCc1ccc(Cl)c(Cl)c1 do in these assays?
LDHA block: inactive

Results for Cc1ccc2oc(C(=O)N3CCC(O)(c4cccc(C(F)(F)F)c4)CC3)c(C)c2c1 ?
RORg inh: inconclusive; DT40 TDP1 CPT: inactive; VP16 counter: inactive; IL1B secr inh: -52; LDHA block: inactive; TDP1 cell noCPT: inconclusive

Results for O=C(CCC(=O)N1CCSc2ccccc21)Nc1ccc(Cl)cc1 ?
DT40 TDP1 CPT: 14.6µM; LDHA block: inactive; TDP1 cell noCPT: 20.6µM

Results for Cc1nc(-c2ccc(NS(=O)(=O)c3ccccc3)cc2)cs1 ?
RORg inh: inactive; DT40 TDP1 CPT: inactive; VP16 counter: inactive; IL1B secr inh: inconclusive; LDHA block: inactive; TDP1 cell noCPT: inactive

Results for c1ccc(COc2ccc(OCCN3CCCC3)cc2)cc1 ?
RORg inh: inactive; DT40 TDP1 CPT: inconclusive; VP16 counter: inactive; IL1B secr inh: inactive; LDHA block: inactive; TDP1 cell noCPT: inconclusive

Results for COc1ccc(OC)c(NC(=O)c2cc(OC(C)=O)cc(C(=O)Nc3cc(OC)ccc3OC)c2)c1 ?
RORg inh: inactive; DT40 TDP1 CPT: inconclusive; VP16 counter: inactive; IL1B secr inh: inactive; LDHA block: inactive; TDP1 cell noCPT: 10µM
